Hit rate of the full screen: of about 350,000 compounds, about 2,300 (0.66%) were called active. This is one part of a sample in which actives are shown more often than they occur.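 The calls were made as follows: active = mean inhibition of at least 50% after viability correction, with every replicate also passing that limit; inconclusive = mean reaches 50% but only one of two replicates passes; inactive = the rest.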

A short description of the experiment: blockers of EWS/Fli transcriptional output – A673 cells, NR0B1 luciferase, luminescence, MLPCN library, primary screen (AID 651661).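 Also: firefly luciferase signal divided by Alamar Blue viability fluorescence both relative to DMSO.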 The conditions noted are these: A673 NR0B1-luciferase reporter, viability-normalised; at 12.6 µM; active compounds read high.
For the compound `COc1ccc(NC(=O)C2Cc3c(-c4ccc(Cl)cc4)ccnc3O2)cc1` (configuration not stated), the inhibition was -1.76% (inactive).
In the case of `C[C@@H]1CN([C@H](C)CO)C(=O)Cc2cc(NC(=O)Nc3cccc4ccccc34)ccc2O[C@@H]1CN(C)Cc1ccc(C(F)(F)F)cc1`, the inhibition is -4.39% (inactive).
With `C[C@@H]1CN([C@@H](C)CO)C(=O)Cc2cc(NC(=O)C3CCCCC3)ccc2O[C@@H]1CN(C)Cc1ccc(C(=O)Nc2ccccc2N)cc1`, the inhibition is 12.7% (inactive).
Take `Cc1ccccc1S(=O)(=O)N1[C@H](CO)[C@@H](c2ccc(-c3ccccc3)cc2)[C@@H]1C#N`: the inhibition was 18.6% (inactive).
For `COc1ccc(NC(=O)C2(C)Cc3c(-c4cccc(NC(C)=O)c4)ccnc3O2)cc1OC` (configuration not stated), the inhibition was 12.4% (inactive).
In the case of `COc1ccc(Cn2c(=S)[nH]c3cc(C(=O)N4CCCCC4)ccc3c2=O)cc1`, the inhibition was -2.4% (inactive).
For the compound `CNC(=O)C[C@@H]1CC[C@H]2[C@@H](COc3ccc(NC(=O)NCc4ccccc4)cc3C(=O)N2C)O1`, the inhibition was -5.62% (inactive).
Turning to `CCOc1ccc(CCN2C(=O)c3cccnc3C2=O)cc1OCC`, the inhibition was 9.92% (inactive).
Then `Cc1cccc(-n2ncc3c(=O)[nH]c(SCC(=O)Nc4cc(C)on4)nc32)c1`, with -9.98% (inactive).
The result for `COc1ccc2c3c(n(C)c2c1)[C@H](CO)N(S(=O)(=O)c1ccc(C)cc1)CC31CN(C(=O)c2ccccn2)C1` reads -3.69% (inactive); that for `COc1ccccc1S(=O)(=O)N[C@@H]1CC[C@H](CCn2cc(C3CCCC3)nn2)O[C@H]1CO`, -6.51% (inactive); that for `Cc1ccc(-c2cn3cc(C)ccc3n2)cc1`, 66.7% (active).
Then `COCC(=O)Nc1ccc2c(c1)OC[C@@H](C)N(CCc1ccccc1)C[C@H](C)[C@@H](OC)CN(C)C2=O`, with 53.4% (active).
In the case of `CCC(=O)N1CC(=O)N2[C@@H](CO)[C@H](c3ccc(C#CC4CCCC4)cc3)[C@@H]2C1`, the inhibition is 56.6% (active).
As to `C[C@H]1CN([C@@H](C)CO)C(=O)c2cc(-c3ccncc3)cnc2O[C@@H]1CN(C)C(=O)c1cccc(F)c1`, the inhibition was -6.09% (inactive).
Regarding `CCOC(=O)CN/C=C(\C#N)c1ccc(F)cc1`, the inhibition was -7.7% (inactive).
On to `CO[C@H]1CN(C)C(=O)c2cc(NS(=O)(=O)c3ccccc3)ccc2OC[C@H](C)N(C(=O)NC(C)C)C[C@@H]1C`, for which the inhibition was -7.63% (inactive).
For the compound `Cc1noc(C)c1NC(=O)N(C)C[C@@H]1Oc2ccc(NC(=O)CCN3CCOCC3)cc2CC(=O)N([C@H](C)CO)C[C@@H]1C`, the inhibition is -3.43% (inactive).
`CCCn1nc(C(=O)Nc2ccc3nc(C)sc3c2)c2ccccc2c1=O`: the inhibition was -12% (inactive).
The result for `COc1cccc(NC(=O)N2CC[C@@H]3[C@@H](CO)N(C)c4ccc(-c5cccc(F)c5)cc4[C@@H]32)c1` reads -0.284% (inactive); that for `C[C@H]1CCCCO[C@@H](CN(C)Cc2ccc3c(c2)OCO3)[C@@H](C)CN([C@@H](C)CO)C(=O)c2cc(NC(=O)Nc3ccc(F)cc3)ccc2O1`, 73.8% (active).
In the case of `COc1ccc(S(=O)(=O)N2CCCCN3[C@H](C2)[C@H](c2ccc(C4=CCCC4)cc2)[C@@H]3CO)cc1`, the inhibition is -9.53% (inactive).
Turning to `CCC(=O)N1CC(=O)N2[C@@H](CO)[C@@H](c3ccc(C#CC4CCCC4)cc3)[C@@H]2C1`, the inhibition is 9.48% (inactive).
For `CC(=O)N1[C@H](CO)[C@H](c2ccc(-c3ccccc3)cc2)[C@H]1CNC(=O)NC(C)C`, the inhibition was 0.423% (inactive).
Take `C[C@H](CO)N1C[C@H](C)[C@@H](CN(C)Cc2ccncc2)Oc2ncc(C#CC3CC3)cc2C1=O`: the inhibition is -3.48% (inactive).
As for `COc1ccc(-c2nc(CCNC(=O)c3ccc(Br)o3)cs2)cc1`, the inhibition is -1.15% (inactive).
For the compound `C[C@@H]1CN([C@@H](C)CO)C(=O)c2cc(NS(=O)(=O)c3cn(C)cn3)ccc2O[C@@H](C)CCCCO[C@@H]1CN(C)Cc1ccncc1`, the inhibition is 4.01% (inactive).
The result for `COCC(=O)Nc1ccc2c(c1)C(=O)N(C)C[C@@H](OC)[C@@H](C)CN(CC1CCCCC1)[C@@H](C)CO2` reads -0.183% (inactive); that for `C[C@@H]1CCCCO[C@@H](CN(C)C(=O)NC2CCCCC2)[C@@H](C)CN([C@H](C)CO)C(=O)c2cc(NC(=O)CCCCCC(=O)Nc3ccccc3N)ccc2O1`, -0.378% (inactive).
For `CN(C)CC(=O)N1[C@@H](C#N)[C@@H](c2ccccc2-c2ccccc2F)[C@@H]1CO`, the inhibition is -0.399% (inactive).
Regarding `Cc1cccc(S(=O)(=O)N2C[C@@H]3[C@H](c4ccccc42)[C@@H](CO)N3C(=O)c2ccccc2)c1`, the inhibition is 1.99% (inactive).
For `C[C@H](CO)N1C[C@H](C)[C@H](CN(C)Cc2ccc(C(F)(F)F)cc2)Oc2ccc(NC(=O)CCCCCC(=O)Nc3ccccc3N)cc2CC1=O`, the inhibition is 52.3% (active).
Then `CCOc1cc(/C=C(/C#N)c2ccc(Cl)cc2)cc(Cl)c1OCC(=O)O`, with 67.4% (active); and `COCC(=O)Nc1ccc2c(c1)OC[C@H](C)NC[C@H](C)[C@H](OC)CN(C)C2=O`, with -2.88% (inactive).
Then `CO[C@@H]1CN(C)C(=O)c2ccc(NC(=O)Nc3c(C)noc3C)cc2OC[C@@H](C)NC[C@H]1C`, with 1.67% (inactive); and `CC1(C(=O)NCC2CCOCC2)Cc2c(-c3cccc(C(N)=O)c3)ccnc2O1` (configuration not stated), with 0.349% (inactive).
`O=C(c1cnccn1)N1CC(=O)N2[C@H](C1)[C@@H](c1ccc(C#CC3CCCCC3)cc1)[C@@H]2CO`: the inhibition was -6.01% (inactive).
As for `CO[C@H]1CN(C)C(=O)c2ccc(NC(=O)NC(C)C)cc2OC[C@H](C)N(Cc2cncnc2)C[C@@H]1C`, the inhibition was -9.44% (inactive).
As to `O=C(C1CC1)N1CC(=O)N2[C@H](CO)[C@@H](c3ccc(-c4ccccc4F)cc3)[C@@H]2C1`, the inhibition was -0.073% (inactive).
For `O=C(c1ccccc1)N1CCN(c2cc(-c3ccccc3)nc3cc(-c4cccc(Cl)c4)nn23)CC1`, the inhibition was -22.8% (inactive).
The result for `Cc1noc(C)c1NC(=O)Nc1ccc2c(c1)CC(=O)N([C@H](C)CO)C[C@@H](C)[C@@H](CN(C)Cc1ccncc1)O2` reads -1.93% (inactive); that for `CCC(C)Cn1c(O)cc2nn(-c3nc4ccccc4s3)c(=O)c-2c1C` (configuration not stated), 64.5% (active).
Regarding `C[C@H]1CN([C@@H](C)CO)C(=O)Cc2cc(NC(=O)CCCN(C)C)ccc2O[C@@H]1CN(C)Cc1ccc(-c2ccccc2)cc1`, the inhibition is -8.76% (inactive).
On to `CN(C)C(=O)[C@@H]1[C@@H](CO)[C@@H]2Cn3c(ccc(C4=CCCC4)c3=O)[C@H]1N2Cc1ccccn1`, for which the inhibition was -3.42% (inactive).
As to `CC(C)CNC(=O)C(=O)Nc1ccc(N(C)C)cc1`, the inhibition was -41.5% (inactive).
For `O=C(C[C@@H]1C[C@H]2c3cc(NC(=O)C4CCOCC4)ccc3O[C@H]2[C@@H](CO)O1)NCCN1CCCCC1`, the inhibition is -1.07% (inactive).
As to `C[C@H](CO)N1C[C@H](C)[C@@H](CN(C)CC2CC2)Oc2ccc(NS(=O)(=O)c3cn(C)cn3)cc2CC1=O`, the inhibition is -13.9% (inactive).
On to `C[C@@H]1CCCCO[C@H](CN(C)CC2CC2)[C@@H](C)CN([C@H](C)CO)C(=O)c2cc(NC(=O)Nc3ccc(F)cc3)ccc2O1`, for which the inhibition was -1.94% (inactive).
With `COc1ccc(NC(=O)C2(C)Cc3c(-c4cccc(NC(C)=O)c4)ccnc3O2)cc1` (configuration not stated), the inhibition was 72% (active).
As for `COc1cccc(CNC(=O)c2nnn(CC(=O)Nc3cc(Cl)ccc3C)c2N)c1`, the inhibition was 2.98% (inactive).
For the compound `C[C@H](O)C#Cc1ccc2c(c1)O[C@@H](CN(C)CC1CCCC1)[C@H](C)CN([C@@H](C)CO)S2(=O)=O`, the inhibition was -1.43% (inactive).
Turning to `C[C@@H](NC(=O)C[C@H]1C[C@@H]2c3cc(NC(=O)c4ccc5c(c4)OCO5)ccc3O[C@@H]2[C@@H](CO)O1)c1ccccc1`, the inhibition was 2.79% (inactive).
On to `CCCCCCCCn1c2c(c(=N)c3c1CCC3)CCCC2`, for which the inhibition is 55.8% (active).
For the compound `CCS(=O)(=O)N1CCC2(CC1)CN[C@H](CO)c1c2c2ccc(OC)cc2n1C`, the inhibition is 8.2% (inactive).
On to `Cc1ccc(CCC(=O)Nc2ncc(Cc3cc(Cl)ccc3Cl)s2)o1`, for which the inhibition was 54% (active).
As to `O=C(C1CCCCC1)N1CC(=O)N2[C@H](CO)[C@@H](c3ccc(-c4ccccc4F)cc3)[C@@H]2C1`, the inhibition is -0.368% (inactive).
Regarding `COCC(=O)Nc1ccc2c(c1)OC[C@@H](C)N(C(=O)c1cnccn1)C[C@H](C)[C@@H](OC)CN(C)C2=O`, the inhibition is -0.326% (inactive).
As to `CCN(CC)CCNC(=O)c1ccc(NC(=O)c2cc(-c3ccncc3)nc3ccccc23)cc1`, the inhibition is 8.49% (inactive).
On to `Cc1ccc(C)c(Cn2nnc3c(=O)[nH]c(C(=O)Nc4ccc(F)cc4)nc32)c1`, for which the inhibition is -4.91% (inactive).
As to `COc1cccc2c1C(=O)c1c(O)c3c(c(O)c1C2=O)CC(O)(C(C)=NNC(=O)c1ccc(Cl)c(Cl)c1)CC3OC1CC(N)C(O)C(C)O1` (configuration not stated), the inhibition was 63.6% (active).
Turning to `CNC[C@H]1Oc2cc(C#CC3CCCC3)ccc2S(=O)(=O)N([C@H](C)CO)C[C@@H]1C`, the inhibition is 3.9% (inactive).
Regarding `Cc1cccc(CNS(=O)(=O)c2ccc(-c3cnc(C4CC4)o3)cc2)c1`, the inhibition was -1.32% (inactive).
The result for `Oc1c(Cl)cc(Cl)c(Cl)c1Cc1c(O)c(Cl)cc(Cl)c1Cl` reads 50.1% (active); that for `O=c1cc(-c2ccccc2)[nH]c2cc(F)ccc12`, 54.2% (active).
Turning to `C[C@@H]1CN([C@@H](C)CO)C(=O)Cc2cc(NC(=O)CCCCCC(=O)Nc3ccccc3N)ccc2O[C@H]1CN(C)C(=O)Nc1ccc(C(F)(F)F)cc1`, the inhibition was 8.79% (inactive).
For the compound `CC(=O)Nc1ccc(S(=O)(=O)Nc2ccc(N3CCCCC3)cc2)cc1`, the inhibition is 63.2% (active).
As for `C[C@@H]1CN([C@H](C)CO)C(=O)Cc2cc(NC(=O)CCCCCC(=O)Nc3ccccc3N)ccc2O[C@H]1CN(C)S(=O)(=O)c1ccc(F)cc1`, the inhibition was -11% (inactive).
Consider `C[C@@H]1CN([C@H](C)CO)C(=O)c2cccc(NS(=O)(=O)c3cn(C)cn3)c2O[C@H]1CN(C)S(=O)(=O)c1ccc(Cl)cc1`, for which the inhibition is 1.45% (inactive).
As for `C[C@@H]1CN([C@H](C)CO)C(=O)Cc2cc(NC(=O)Nc3ccccc3)ccc2O[C@@H]1CN(C)Cc1ccc(C(F)(F)F)cc1`, the inhibition is -0.517% (inactive).
Then `COc1cc(Cn2c3ccc(NC(=O)CC(C)c4ccccc4)cc3c(=O)n2C)ccc1F` (configuration not stated), with 11% (inactive).
As for `COC(=O)Cc1[nH]n(-c2nc3ccccc3s2)c(=O)c1C(C)=Nc1ccc(OC)cc1`, the inhibition was 67.1% (active).
In the case of `CCC(=O)N1CC2(CN(Cc3ccc(Cl)cc3)C2)c2c([nH]c3cc(OC)ccc23)[C@@H]1CO`, the inhibition was -10.6% (inactive).

The values above are taken from PubChem BioAssay AID651661 (Broad Institute, 2012).
